# Most compounds without a hit are left out; they make up all but 2.6% or so of the library.
# A3A deaminase – blocks human APOBEC3A ssDNA deamination; inhibition, % at 20 µM; AID 493011; P31941; 330,000 tested, 0.41% active; recombinant A3A, FAM/TAMRA ssDNA deamination fluorescence;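 active means at least 40% inhibition at 20 µM here, with at most 30% in a related deaminase screen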;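 further: plate controls were A3A with DMSO for no effect and wells lacking A3A enzyme for full effect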
# eIF4H FP inh – inhibitors of RNA binding by human eIF4H; AID 2012; eIF4H fluorescence polarization binding assay; 290,000 tested, 0.94% active; inhibition, % at 35 µM;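 further: calls also rest on retests at 20 µM and on dose response follow-up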
# PABP1 MLLE inh – blocks PAM2 peptide binding to the PABP1 MLLE domain | P11940 | GST-MLLE / FITC-PAM2 fluorescence polarization | inhibition, % at 20 µM | 360,000 tested, 0.36% active | AID 588489; in the data active means inhibition above about 35%, passing the limit was not always enough;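 further: plate controls were DMSO wells with GST-MLLE for no effect and wells lacking GST-MLLE protein for full effect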
# APOBEC3G inh – blocks human APOBEC3G single-stranded DNA deamination; recombinant A3G, ssDNA deamination FAM/TAMRA fluorescence; inhibition, % at 20 µM; Q9HC16; 330,000 tested, 0.28% active; AID 493012;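 active means inhibition of at least 40% at 20 µM, with no more than 30% in the related APOBEC3A deaminase screen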;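 further: plate controls were DMSO wells with A3G for no effect and wells lacking A3G enzyme for full effect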
# PHOSPHO1 inh – PHOSPHO1 (human) inhibition | Q8TCT1 | recombinant PHOSPHO1, absorbance phosphatase assay | inhibition, % at 13.3 µM | 290,000 tested, 1.1% active | AID 1565; in the data active means inhibition above about 60%
# Target sequence (Q8TCT1 whole entry, looked up): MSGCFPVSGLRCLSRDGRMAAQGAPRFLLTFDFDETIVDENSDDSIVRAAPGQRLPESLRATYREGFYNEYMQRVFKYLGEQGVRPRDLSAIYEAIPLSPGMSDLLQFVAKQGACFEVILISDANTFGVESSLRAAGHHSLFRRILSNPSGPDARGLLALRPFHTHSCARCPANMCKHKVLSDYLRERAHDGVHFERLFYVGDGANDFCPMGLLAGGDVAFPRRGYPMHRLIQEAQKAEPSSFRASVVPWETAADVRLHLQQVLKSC
# PABP polyA inh – blocks human PABP binding to poly(A) RNA | P11940 | fluorescence polarization | calls only at 35 µM | 290,000 tested, 1% active;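 further: calls also rest on retests at 20 µM and on dose response follow-up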
# * marks the source's active call; other numbers are inactive results; i = inactive; ? = inconclusive; . = no result shown; + = active, no number. Unless noted, how the calls were made is not given here.
SMILES,A3A deaminase,eIF4H FP inh,PABP1 MLLE inh,APOBEC3G inh,PHOSPHO1 inh,PABP polyA inh
CCN(C(=O)COC(=O)c1cn(-c2ccccc2)nc1-c1ccccc1)C1CCS(=O)(=O)C1 (stereo unspecified),-2.9,-4.3,13.6,-2.6,47.6,i
O=C(CCS(=O)(=O)c1ccc(Br)cc1)NC1CCCCCC1,63.0,63.5*,-6.9,86.8,7.9,i
CCOc1ccc(/C=C/C(=O)Nc2ccccc2C(F)(F)F)cc1,-1.4,+,2.0,-10.1,-14.4,+
CCNC(=O)COC(=O)c1cc(-c2ccc(OC)cc2)nc2ccccc12,0.3,-4.9,-11.9,-5.9,3.9,i
Cc1ccc(S(=O)(=O)NNC(=O)Cc2cccn2C)cc1,-0.1,-5.0,-1.0,-4.7,8.8,i
CCOC(=O)c1[nH]c2cc(OC)c(OC)cc2c1NC(=O)c1ccc2c(c1)OCO2,0.2,-12.9,2.3,-4.2,67.8*,i
COc1cccc(/C=C2/CN(C)CC3=C2OC(N)=C(C#N)C3c2cccc(OC)c2)c1 (stereo unspecified),-3.1,75.2*,-46.9,-3.6,1.1,+
Cc1cccc(C(=O)Nc2ccc(C(=O)Nc3ccc(O)cc3)cc2)c1,0.8,17.6,15.8,-4.9,62.4*,i
Nc1nc(Cl)nc2c1ncn2C1OCC(O)C(O)C1O (stereo unspecified),.,.,-10.6,.,.,.
Cn1c(=O)oc2cc(S(=O)(=O)N3CCC4(CC3)OCCO4)ccc21,0.2,95.1*,-8.2,-1.9,-3.5,+
Cc1nnc(N2C(=O)c3oc4ccccc4c(=O)c3C2c2ccco2)s1 (stereo unspecified),17.7,21.9,47.9*,9.7,-2.3,i
CCOC(=O)CSc1nnc(Cc2ccc(OC)cc2)n1-c1ccccc1,-0.2,-1.8,-84.2,-6.3,78.7*,i
CCC(=O)N1CC2(CC(c3cccc(NC(=O)CC(c4ccccc4)c4ccccc4)c3)=NO2)C[C@H]1C(N)=O (stereo partly specified),1.7,2.9,4.4,-10.6,22.1,i
Cc1ccccc1NC(=O)CSc1nnc(-c2ccco2)n1N,-0.9,.,33.3,8.1,.,.
O=C(CCS(=O)(=O)c1ccc(Cl)cc1)NCCC1=CCCCC1,-2.3,-12.1,-16.4,-3.9,14.2,i
Cc1cc(-n2c(C)cc(C(=O)CSc3ncnc4ccccc34)c2C)no1,-1.7,13.0,9.5,-4.2,84.1*,i
COC(=O)c1ccc(NC(=O)CSc2ccccc2)cc1,1.8,-16.4,18.7,4.1,25.7,i
COc1ccc2cc(C(=O)NCCCN3CCCC3=O)[nH]c2c1,-3.4,-7.3,-1.7,-7.9,45.3,i
CN(CC(=O)Nc1cccc(F)c1)C(=O)CNS(=O)(=O)c1ccc(N(C)C)c([N+](=O)[O-])c1,2.8,.,45.6*,-8.8,.,.
N#Cc1c(SCC(=O)Nc2nncs2)sc2c(O)cc(=O)[nH]c12,73.4,100.8*,-8.0,51.4,-131.7,+
CC(C)NC(=O)C1(C)CCN1C(=O)c1ccccc1F (stereo unspecified),.,.,9.8,.,.,.
Cc1ccc(N/C=C2\CCCCC2=O)nc1,-6.1,-1.4,-38.1,-2.1,10.8,i
O=c1oc(-c2ccccc2NS(=O)(=O)c2ccc(F)cc2)nc2ccccc12,-4.8,-8.2,5.2,-7.8,24.4,i
CCN(CCC#N)c1ccc(/C=N/Nc2nc(C)cc(=O)[nH]2)c(C)c1,-3.6,2.2*,-0.3,-0.4,-7.1,+
CCOC(=O)C1(c2nc(N)cs2)COC(=O)C1 (stereo unspecified),-1.0,4.7,16.9,-10.4,-26.0,i
SMILES,A3A deaminase,eIF4H FP inh,PABP1 MLLE inh,APOBEC3G inh,PHOSPHO1 inh,PABP polyA inh
Cn1c(SCC(=O)Nc2ccc3nc(SCC(=O)N4CCCC4)sc3c2)nnc1-c1ccc(N)cc1,.,81.9,7.4,.,67.3*,i
O=C(/C=C/c1cccc([N+](=O)[O-])c1)NC(=S)Nc1ccc(CN2CCOCC2)cc1,-3.0,-6.8,40.0*,-8.6,-22.5,i
S=C(NNc1cccc(Cl)c1)NC1CCCCC1,5.9,3.3,-83.3,-13.9,-1.7,+
CC(=O)Nc1ccc(NC(=S)NC(=O)c2oc3ccccc3c2C)cc1,2.0,-10.6,11.7,-2.7,-10.5,i
O=C1CCC(=O)N1c1ccc(-c2nc3ccccc3s2)cc1,2.9,61.3*,2.3,-0.5,56.2,i
O=C1NN(c2ccc(Cl)c(Cl)c2)C(=O)/C1=C/c1cccc(OC(=O)c2cccs2)c1,1.9,82.1*,.,0.6,-24.5,+
O=C(Nc1nc(=O)n(C(=O)c2cccc(C(F)(F)F)c2)s1)c1ccccc1,-1.1,-2.0,6.9,-3.7,19.9,i
Cc1cc(C)n2nc(SCc3cc(=O)oc4cc(O)ccc34)nc2n1,6.0,?,.,5.0,44.6,+
CCCc1cc(=O)oc2cc(C)c(CN3CCCC3)c(O)c12,8.9,79.9*,-37.0,5.2,-18.5,+
COc1ccc(CNC(=O)CN(Cc2ccc(OC)cc2)C(=O)CCC(=O)Nc2ccccn2)cc1,-1.5,-8.2,4.0,-6.2,41.6,i
O=C(NC(=S)Nc1ncccn1)c1ccccc1Cl,-5.6,2.1,41.2*,-5.0,-9.3,i
COc1ccc(C(CNC(=O)/C=C/c2c(Cl)nc3ccccn23)N(C)C)cc1 (stereo unspecified),-1.9,7.6*,-1.1,-2.1,-7.2,+
Cc1sccc1C1C(C#N)=C(N)SC(N)=C1C#N,-0.1,121.0,.,-4.5,-0.6,i
CCOC(=O)c1cc(C#N)c(SCC(=O)c2cc(C#N)c(SC)nc2C)nc1C,-3.7,-2.6,-18.0,-8.7,73.2*,i
FC(F)(F)c1ccccc1-n1c(-c2ccco2)n[nH]c1=S,-10.1,-15.4,-42.0,2.7,-147.8,i
Cc1ccc(/C([O-])=C(/C(=S)NCc2ccc3c(c2)OCO3)[n+]2ccc(N(C)C)cc2)c(C)c1,-3.2,-10.0,-15.2,-12.0,-0.9,i
CC(C)c1nnc(NC(=O)CS(=O)(=O)Cc2ccccc2)s1,-1.7,-2.3,41.1*,-4.9,41.2,i
COc1ccc(-n2cc(-c3ccc(Cl)cc3)[nH]c2=S)cc1,-4.6,-3.6,3.3,-4.7,60.0*,i
Cc1snc(SCC(=O)c2ccc([N+](=O)[O-])cc2)c1C#N,-2.5,6.1,16.8,50.2*,72.3*,i
Cc1ccc(C(=O)Nc2cccc(N3C(=O)C4CCC(C)CC4C3=O)c2)cc1 (stereo unspecified),0.0,-3.8,4.5,-7.3,16.2,i
C=CCn1c(=O)c(C(=O)NC2CC2)c(O)c2cc(OC)c(OC)cc21,-1.5,-2.0,8.5,9.8,24.3,i
O=C(COC(=O)c1ccc(O)cc1)Nc1ccc(S(=O)(=O)N2CCCC2)cc1,0.1,.,9.5,-5.3,.,.
O=C(O)c1ccccc1-c1ccc(/C=C2\SC(=O)N(c3ccccc3)C2=O)o1,6.3,22.9,-1.2,1.5,25.3,i
CCCN(C(=O)CCc1ccc(OC)cc1)c1c(N)n(Cc2ccccc2)c(=O)[nH]c1=O,-0.3,.,7.3,-6.1,.,.
COc1cc2c(C#N)c(N3CCc4ccccc4C3)nc(N)c2c(N)n1,-5.1,121.5*,1.9,-6.7,6.3,+
CCc1nc2ccc(C(=O)NC3CCN(Cc4ccccc4)CC3)cn2c1N(CC)Cc1cccc(Br)c1,.,.,8.8,.,.,.

# Compound activity as filed in PubChem.
